# ChEMBL document CHEMBL3988442, “University of Dundee, Small-Polar-MMV Screening Library” (2021)
# Values joined by “and” are separate entries in the source; they are usually repeats but may differ in a detail not shown here. Identical values can stand only once. The whole screen tested about 34,000 compounds, of which about 290 (0.85%) showed an effect of 50% or more. The sample as a whole holds a higher share of strong results than the screen did.
# Test system: Plasmodium falciparum
# Experiment: Plasmodium falciparum sporozoite viability assay
# Type: functional, organism-based
# Parameters: scale not given: in the data most compounds retested in dose-response had high values
Compound,Percent Effect [%],Percent Effect (10 mM as filed; unlikely as a test dose)
OCCN1CCN(Cc2coc(-c3cccc(Cl)c3)n2)CC1,-3.989,
Cc1nc2ccccc2nc1CN1CCOC(Cn2cccn2)C1 (stereo not given),6.321,
Cc1[nH]/c(=N\C(=O)c2csc(NC3CCCC3)n2)sc1C,,52.39% and 34.41%
CC(=O)N1CC[C@H]2OCC[C@@]2(C(=O)NCCc2ccccn2)C1.O=C(O)C(F)(F)F,-10.77,
CN1CCCc2cc(CNC(=O)c3cc[n+]([O-])cc3)ccc21,8.46,
CNC(=O)CNC(=O)c1ccc(-c2scnc2C)nc1,1.458,
CC(C)(C)n1ncc2c(=O)n(CC(=O)NCCc3ccccc3)cnc21,,-2.076% and -3.898%
O=C(c1ccc[nH]1)N1C[C@H]2CN(Cc3cccc(F)c3)C(=O)[C@H]2C1,12.11,
OCC1CCCN1c1cc(NCCNc2cccnn2)ncn1 (stereo not given),,9.971% and -4.087%
COc1ccccc1-n1cc(C(=O)NCCCn2nc(C)nc2C)cn1,3.022,
CN(C)CCCn1cnc2cc(NC(=O)c3n[nH]c4c3CCC4)ccc21,,-35.39% and -25.92%
COc1ccc(CN2CCN(C(C)=O)CC3(CC(=O)N(C)C3)C2)cc1.O=C(O)C(F)(F)F (stereo not given),6.785,
Cc1cc(Nc2ccccn2)nc(C2CCCN(CCO)C2)n1.O=CO (stereo not given),9.991,
CCn1ncc2c1CCCC2NCc1ccc(OC)c(C)c1 (stereo not given),1.069,
FC1(F)CCN(Cc2ccncc2)CC12CCN(c1cnccn1)C2.O=C(O)C(F)(F)F.O=C(O)C(F)(F)F.O=C(O)C(F)(F)F (stereo not given),22.83,
Cc1nnc2n1CCN(C(=O)c1cc(C)n(-c3ccccc3)c1C)C2,,80.6% and 90.57% and 75.3%
COCc1noc(-c2ccc(N3CCCC3c3nccs3)nc2)n1 (stereo not given),12.02,
O=C(Nc1cc(-c2ccccc2)on1)N1CCN(CCO)CC1,,64.88% and 38.14%
CCc1cnc(COc2ccc(OC3CCCCNC3=O)cc2)o1 (stereo not given),,-31.83% and -45%
COCC(=O)N1CCCC(C)(c2nncn2C)C1 (stereo not given),4.813,
Clc1ccc(OCCCN2CCN(c3cnccn3)CC2)cc1,-11.56,
CN1CCN(C2CCN(CCOc3ccccc3)CC2)C1=O,2.798,
CC(=O)N1CCC(C(=O)c2cnn(-c3ccccc3)c2N)C1 (stereo not given),-4.265,
Cc1cnn(CC2CCCN2C(=O)c2ccccc2-n2cccn2)c1 (stereo not given),9.109,
CC(O)CN1CCN(C(=O)CCOc2ccccc2F)CC1 (stereo not given),,8.088% and -8.879% and -8.774%
CC(C)N1c2sc(-c3ccsc3)nc2CC1C(=O)NC1CCCC1 (stereo not given),,80.44% and 80.12%
O=C(Cn1cnc2cc3c(cc21)OCCCO3)NC1CCCC1,,34.04% and 26.95% and 25.51%
CN(C)CCNC(=O)[C@H]1C[C@@H]2CN(C(=O)NCc3ccccc3)C[C@H]1O2.O=C(O)C(F)(F)F,-11.68,

Compound,Percent Effect [%],Percent Effect (10 mM as filed; unlikely as a test dose)
Cl.Cl.Cn1nc(C2CNCCO2)cc1CCOc1ccc(Cl)cc1 (stereo not given),-1.356,
COCc1noc(-c2ccc(N3CCC[C@H]3CO)nc2)n1,,100.4% and 89.16% and 80.89%
NCCO[C@H]1C[C@@H](O)C12CCN(C(=O)CCOc1ccccc1)CC2,,3.322% and 1.71%
CCOc1ccc(C(=O)N2CCCC2c2cnn(C)c2)cn1 (stereo not given),2.866,
NC(=O)c1ccc(CN2CCCC(O)C2)cc1 (stereo not given),-1.578,
Cc1cccc(-c2noc(CN3CCc4c(ncn4C4CC4)C3)n2)c1,,39.81% and 43.38%
CCCc1nnc(NC(=O)N2CCCC(NC(C)=O)C2)s1 (stereo not given),,54.93% and 67.74%
CC(C)c1nc2c(n1C)CCN(Cc1nc(-c3ccoc3)no1)C2,,83.83% and 76.55% and 70.15%
O=C(c1cccnn1)N1C[C@@H]2CC[C@H](Oc3cccc(F)c3)[C@@H]2C1,-11.48,
CC(=O)N(Cc1ncc(C)o1)C1CCN(Cc2csc(C)n2)C1 (stereo not given),8.537,
Cc1cccc(C(=O)Nc2ccc(OC3CCN(C)CC3)cc2)c1,,84.14% and 90.45% and 76.34%
Cc1nc(C(NC(=O)c2cc(C(C)C)[nH]n2)c2ccccc2)n[nH]1 (stereo not given),1.665,
Cc1c(C)n2c(SCC(=O)N3CCCCCC3)nnc2[nH]c1=O,,-20.75% and -26.48%
Cc1cccc2sc(NC(=O)CN3CCCC4(CC3)CNC(=O)O4)nc12 (stereo not given),,74.6% and 74.31%
COc1ncccc1CN1CCc2[nH]nc(C(=O)N(C)C)c2C1,10.07,
CCc1cnc(N2CCc3cc(C(=O)NC)c(N(C)C)nc3CC2)nc1.O=C(O)C(F)(F)F,0.8439,
COCCCN1Cc2cccc(NC(=O)c3cc(F)cc(F)c3)c2C1,,-15.93% and -21.99% and -27.51%
COc1cccc(-c2cc(C3CCCNC3)ccn2)c1 (stereo not given),10.99,
COc1cc(CCC(=O)NC(C)C(=O)O)ccc1OCC(F)(F)F (stereo not given),-11.4,
Cc1ccc(Sc2ccc(N3CCCC(C(=O)O)C3)nn2)cc1 (stereo not given),,24.7% and 21.38%
O=C(N[C@@H]1CC[C@@H](N2CCCC2)[C@@H]1O)c1cc2ccccc2[nH]1,4.476,
CN(C)c1ccc(C(=O)N2CCCN(Cc3cnn(C)c3)CC2)nn1,-1.596,
CN1CCN(S(=O)(=O)c2ccc(Cl)c(Cl)c2)c2cnccc21,,-22.78% and -8.887%
CN(C)c1ncc(-c2cccc(F)c2)c(C2CNCCO2)n1.Cl (stereo not given),2.337,
COCC(NC(=O)c1cn2ccsc2n1)c1ccnn1C (stereo not given),0.7162,
C(=C\c1ccc(CN2CCCC2)cn1)/c1ccccc1,,78.68% and 64.66%
c1cc2c(cc1CN(Cc1nc(C3CC3)no1)C1CCCC1)OCO2,,12.71% and 9.481% and -1.226%
